Compounds without any hit were thinned out: in the full panel of roughly 83,000, 20% have a hit.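 Testing used 96-well plates and a 48-hour single-concentration exposure. Example: -40 means 40% of the starting cells died.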 Values without a mark were called inactive. Calls of active or inactive are those of the source. The calls were made as follows: active = growth percent below 10; inactive = the rest.
Assays:
Assay in all cases: NCI-60 one-dose screen, 48 h (100 = growth as untreated, 0 = no growth, -100 = all killed)
Details in all cases: 10 µM unless noted
BT-549 breast = tested on: BT-549 breast
MDA-MB-435 melanoma = tested on: MDA-MB-435 melanoma
SW-620 colon = tested on: SW-620 colon
MCF7 breast = tested on: MCF7 breast
HCT-116 colon = tested on: HCT-116 colon
HCC-2998 colon = tested on: HCC-2998 colon
KM12 colon = tested on: KM12 colon

SMILES | growth (BT-549 breast) | growth (MDA-MB-435 melanoma) | growth (SW-620 colon) | growth (MCF7 breast) | growth (HCT-116 colon) | growth (HCC-2998 colon) | growth (KM12 colon)
O=c1[nH]c2ccccc2cc1CSc1ccccc1Nc1nccc(-c2ccc(C(F)(F)F)cc2)n1 | 112% | 74.6% | 68.1% | 40.3% | 43.4% | 90.4% | 79.3%
COc1cccc(-c2nn(-c3ccccc3)cc2-c2ccnc(N3CCN(C(=O)c4ccccc4)CC3)c2)c1 | 91.4% | 17% | 72.1% | 85.5% | 73.3% | 113% | –
N[C@@H](Cc1cn(-c2ccnc3ccccc23)nn1)C(=O)O | 118% | 106% | 104% | 101% | 104% | 104% | –
COc1ccc(N/N=C/c2c(-c3ccc(S(C)(=O)=O)cc3)nc3ccccn23)cc1 | 60.5% | 34.1% | 30.1% | 24.3% | 32.5% | 49.3% | –
Clc1ccc2c(NCCCN3CCOCC3)c3oc4ccccc4c3nc2c1 | 104% | 36% | 21.8% | 16.6% | 20.1% | 50.4% | 32%
C=C1CC[C@H]2[C@@](C)(CCC3OC(c4ccc(OCc5cn(C6CC(OC(C)=O)C(OC(C)=O)C(COC(C)=O)O6)nn5)cc4)OC[C@]32C)[C@@H]1/C=C/C1=CCOC1=O (stereo not given in full) | 61.2% | 85.4% | 96.1% | 44.4% | 48.3% | 100% | 86.3%
COC(=O)c1ccc(NC(=S)N2CCc3ccc([N+](=O)[O-])cc3C2)cc1O | 101% | 111% | 110% | 92.7% | 117% | 110% | 103%
Cc1ccc2ccc3ccc(C)nc3c2n1.Cc1ccc2ccc3ccc(C)nc3c2n1.Oc1c(Cl)cc(Cl)c2ccc(CN3CCCCC3)nc12.[Ru] | -95.8% (active) | -90.5% (active) | -40% (active) | -75.1% (active) | -92% (active) | -90.1% (active) | -73.9% (active)
COC(=O)C1CCCN(S(=O)(=O)/N=C2\NC(=O)NC2=C(Cl)Cl)C1 (stereo not given) | 118% | 111% | 85.8% | 20.4% | 97.8% | 111% | 4.95% (active)
O=C1/C(=C/C2=Cc3ccccc3OC2)SC(=S)N1c1ccc(F)cc1 | 100% | 101% | 107% | 90.6% | 99.1% | 107% | 97.5%
C=CCn1c(SCC(=O)c2ccc(Br)cc2)nnc1-c1c[nH]c2ccccc12 | 106% | 108% | 110% | 97.9% | 93.5% | 104% | 102%
CN(C)CCCNc1c2ccc(Cl)cc2nc2c1oc1ccc(Cl)cc12 | 79.9% | -74.3% (active) | -79% (active) | -76.4% (active) | -93.7% (active) | -85.1% (active) | -56.3% (active)
CCCSc1nc(Nc2ccc(/C(C)=N\NC(N)=S)cc2)c(C#N)c(-c2ccc(OC)cc2)n1 | 82% | 70.7% | 103% | 69.1% | 45.3% | 110% | 84.7%
CCN1C(=S)N(CC)C2C1NN=C1SC(c3ccccc3)=CC(=O)N12 (stereo not given) | 106% | 59% | 111% | 95.4% | 104% | 111% | 94.3%
N[C@@H](Cc1cn(-c2c3ccccc3nc3ccccc23)nn1)C(=O)O | 117% | 104% | 105% | 73.9% | 106% | 117% | –
O=C(CN1CCOCC1)NNc1ncnc2ccccc12 | 100% | 91.7% | -26% (active) | 64.6% | 81.7% | 114% | 97.1%
COc1cc2nc(-c3ccc(C(F)(F)F)cc3)cc(OCCCNCC3CCCO3)c2cc1OC (stereo not given) | 66.3% | 5.88% (active) | 16.3% | 13% | 22.6% | 54.4% | 27.3%

SMILES | growth (BT-549 breast) | growth (MDA-MB-435 melanoma) | growth (SW-620 colon) | growth (MCF7 breast) | growth (HCT-116 colon) | growth (HCC-2998 colon) | growth (KM12 colon)
O=c1/c(=C\c2ccc(-c3ccccc3)o2)sc2nc(-c3ccccc3)nn12 | 119% | 101% | 104% | 99.1% | 103% | 113% | –
CN(C)CCCOc1c2ccc(Cl)cc2nc2c1oc1ccccc12 | 8.05% (active) | -51.9% (active) | 9.59% (active) | -18.6% (active) | 1.47% (active) | -58.1% (active) | 0.963% (active)
CCCCCCNC(=O)Oc1ccc(/C(=C(/C)c2ccccc2)c2ccc(OCCN3CCCCCC3)cc2)cc1 | 66.7% | 49.6% | -35.2% (active) | 13.6% | 23.8% | 56.7% | 32.3%
O=C(CSc1nc2sc3c(c2c(=O)n1-c1ccc(Cl)cc1)CCCC3)NNC(=O)Nc1ccc(Cl)c(C(F)(F)F)c1 | 69% | 46.8% | 4.66% (active) | 18.6% | 13.6% | 42.4% | 25.9%
COc1ccc(-c2csc(N/N=C/c3c(-c4ccc(S(C)(=O)=O)cc4)nc4ccccn34)n2)cc1 | 115% | 101% | 107% | 89.1% | 104% | 115% | 103%
O=C(N/N=C/c1ccc(Cl)s1)c1[nH]c2ccc(Br)cc2c1-c1ccccc1 | -18.1% (active) | -8.88% (active) | 25% | 7.95% (active) | -27.5% (active) | 19.9% | 10.5%
CCC/C=C/C=C/C(=O)N[C@@H](Cc1cc(F)cc(F)c1)C(=O)N[C@@H]1C(=O)N2CCC[C@H]2C(=O)N2CCCC[C@H]2C(=O)N[C@@H](C)C(=O)N2C[C@H](C)C[C@H]2C(=O)O[C@H]1C | 11.5% | 17% | 32.5% | 15% | 13.4% | 24.1% | 33.3%
COc1ccc(C(=O)/C=C/c2ccc(Oc3nc(NCCO)nc(N4CCOCC4)n3)c(OC)c2)cc1 | 90.9% | 44.5% | 0.395% (active) | 12.7% | 10.6% | 99.8% | 28.9%
OC1CCN(CCCOc2c3ccccc3nc3c2oc2ccccc23)CC1 | 7.19% (active) | -10.5% (active) | 1.37% (active) | 0.978% (active) | 3.79% (active) | -12.4% (active) | 5.22% (active)
CN(C)CCCOc1c2ccccc2nc2c1oc1ccc(Cl)cc12 | 19.2% | -19.8% (active) | -3.7% (active) | -16.6% (active) | 10.9% | 11.1% | 1.62% (active)
NS(=O)(=O)c1cccc(Nc2nc(SCC(=O)c3ccc([N+](=O)[O-])cc3)nc3ccccc23)c1 | -4.45% (active) | 51.3% | 69.2% | 11.7% | 36.8% | 54.3% | 38.4%
C=CCSc1ccc2c(c1)C(N1CCNCC1)=Nc1ccccc1O2 | 106% [8.25 µM] | 68% [8.25 µM] | 73.4% [8.25 µM] | 59.2% [8.25 µM] | 55.1% [8.25 µM] | -14.8% [8.25 µM] (active) | –
CNC(=O)c1cc(-c2ccc(NC(=O)Nc3ccc(N4CCOCC4)c(C(F)(F)F)c3)cc2)nc2cccnc12 | 84.8% | 72.6% | 72.3% | 12.3% | 52.3% | 79.9% | –
CCCC(=O)NC(c1ccc(N(CC)CC)cc1)c1cc(C)c2cccnc2c1O (stereo not given) | 29.9% | 34.8% | 31.4% | 14.3% | 16.8% | 33.9% | 29.6%
CC(C)NC(=O)c1cc(-c2ccc(NC(=O)Nc3ccc(N4CCOCC4)c(C(F)(F)F)c3)cc2)nc2cccnc12 | 66.7% | 67.9% | 79.7% | 37.2% | 63.9% | 106% | –
O=C(N/N=C/c1cccs1)c1[nH]c2ccc(Br)cc2c1-c1ccccc1 | -14.2% (active) | -26.1% (active) | 22.8% | 8.78% (active) | -33.7% (active) | 24.1% | 6.37% (active)
[Cl][Ru].c1ccc(-c2cccc(-c3ccccn3)n2)nc1.c1ccc(-c2ccnc3c2ccc2c(-c4ccccc4)ccnc23)cc1 | 7.88% (active) | 10.5% | 40.2% | 9.54% (active) | 36.9% | 31.3% | 8.28% (active)
